Source: PubChem BioAssay (National Center for Advancing Translational Sciences (NCATS))
LASV entry inh = blocks Lassa virus binding to or entry into cells; Potency, µM (doses to about 37.9 µM), for the others: at the highest dose activity change, negative = inhibition, hits mostly inhibitors; Lassa virus pseudotype entry inhibition, cell reporter; hit rate 1.2% among 300,000; calls by dose curve; tested in HEK293 cells; further: nearly all actives have a fitted effect of over 50% in size
Marburg entry inh = Marburg virus entry inhibition | Marburg virus pseudotyped entry inhibition, cell reporter | hit rate 1.8% among 300,000 | Potency, µM (top dose mostly 37.8 µM), for the others: at the highest dose activity change, negative = inhibition, actives largely listed as inhibitors; calls by dose curve; tested in HEK293 cells
RE007 growth inh = less growth of the S. pombe RE007 Vpr strain; AID 651644; S. pombe RE007 Vpr strain, BacTiter-Glo ATP luminescence, 24 h; Potency, µM (titrated, usually from 92.2 µM), for the others: top-dose activity change, negative = less growth, usual class: inhibitors; hit rate 0.21% among 360,000; active means well fitted falling curve with a large enough effect; inconclusive means small, poorly fitted or top-dose-only effect; inactive means no such curve, though single readings can be large or run the other way; further: nearly all actives have a fitted effect of over 50% in size
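Fission yeast strain RE007, carrying one chromosomally integrated HIV-1 vpr copy, was seeded at OD 0.01 in PMG+AL medium with 23 nL pinned compound. After 24 h at 30 °C and 99% humidity, viability was read by BacTiter-Glo luminescence.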
FMDV inh = antivirals against foot and mouth disease virus. FMDV antiviral cell-based qHTS. Potency, µM (titrated, usually from 57.9 µM), without a hit: top-dose activity change, negative = inhibition, most hits filed as inhibitors. hit rate 1.2% among 410,000; calls by dose curve; tested in HEK293T cells; further: read-out not given here; nearly all actives have a fitted effect of over 45% in size
Sm TGR inh = S. mansoni TGR enzyme inhibition | purified TGR, DTNB reduction, TNB absorbance 405 nm | hit rate 3% among 360,000 | Potency, µM (doses to about 114 µM), for the others: at the highest dose activity change, negative = inhibition, usual class: inhibitors; further: nearly all actives have a fitted effect of over 60% in size
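First, TGR (20 nM dispensed) and NADPH were mixed with compound. Second, a 15 min room-temperature incubation followed. Third, further NADPH and then DTNB were added to start the reaction. Finally, TNB absorbance was monitored kinetically.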
HCV inhibitor = inhibitors of hepatitis C virus infection; Huh7.5.1 HCVcc-Cre infection, luciferase reporter, 44 h; Potency, µM (top dose mostly 41.8 µM), for inactives: top-dose activity change, negative = inhibition, usual class: inhibitors; hit rate 3.4% among 340,000
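Whole-lifecycle infectious HCVcc-Cre system; cells 1,000/well, compound then virus (~0.5 moi) added 4 h after plating, 44 h culture. Luciferase read 15 sec following 15 min substrate incubation, room temp.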
* hit, by the source's call; [ ] = another dose, or the depositor's remark. Sampled rows, rich in hits. Any-hit rate of the full collection: about 7.2%. Unless noted, the call rests on the fitted dose curve; in most records, active means well fitted curve in the direction sought with a large enough effect; inconclusive means small, poorly fitted or top-dose-only effect, or another doubt; inactive means no such curve, though single readings can be large; an effect the other way counts as inactive or inconclusive. On the % scale 0 is the no-effect control and ±100 the full control effect; potency means the concentration at half of the fitted maximal effect.

O=C(CSc1nnc(CNC(=O)c2ccccc2F)n1-c1ccccc1)Nc1ccccc1F was read as LASV entry inh -12%[46.1 µM], Marburg entry inh inconclusive, FMDV inh 3% and Sm TGR inh 8%.
`CCOC(=O)c1sc2nc(CC(=O)OC)nc(NCc3ccco3)c2c1C` gave LASV entry inh -26%, Marburg entry inh inconclusive, RE007 growth inh 9%, FMDV inh inconclusive, Sm TGR inh 45µM* and HCV inhibitor inconclusive.
`O=C(O)c1nn(-c2ccccc2-c2n[nH]c(=O)[nH]c2=O)c(=O)[nH]c1=O` gave Sm TGR inh 11µM*.
CCc1ccccc1NC(=O)Cn1c(=O)oc2ccccc21 was read as LASV entry inh -11%[46.1 µM], FMDV inh -18% and Sm TGR inh 0%.
`COc1ccc(C=CC2=C[C@]3(C)C[C@]2(C)[C@H](c2ccc(OC)cc2)CC3=O)cc1` gave Marburg entry inh 4%[14.2 µM].
`CSc1ccc(CCNC(=O)C2CCN(c3nc4ccccc4nc3C(F)(F)F)CC2)cc1` gave LASV entry inh 5%[46.1 µM], FMDV inh -13% and Sm TGR inh 11%.
`CC(=O)OC1CC2C(C)(C)CCC(=O)[C@@]2(C)C2CC[C@@]3(C)C(c4ccoc4)OC(=O)C4OC43[C@]12C` (some centres undefined) gave FMDV inh -4%.
`Cc1ccc(CN2CCNC(=O)C2CC(=O)NC2CCCCCC2)o1` (centres undefined) gave LASV entry inh 8%[46.1 µM], Marburg entry inh 12%[46.1 µM], RE007 growth inh 8%, FMDV inh 12%, Sm TGR inh inconclusive and HCV inhibitor -13%.
Cc1ccc(S(=O)(=O)Nc2ccccc2C(=O)Nc2nc(-c3ccc(F)cc3)cs2)cc1 was read as LASV entry inh 3.3µM*, Marburg entry inh 2.8µM*, RE007 growth inh 7%, FMDV inh 0%, Sm TGR inh -8% and HCV inhibitor 6.3µM*.
For O=C(/C=C/c1cccnc1)/C=C/c1cccnc1 the results were RE007 growth inh inconclusive, FMDV inh 11µM*, Sm TGR inh 3.2µM* and HCV inhibitor inconclusive.
Screening S=C1SCN(Cc2ccco2)CN1Cc1ccco1 returned LASV entry inh inconclusive, Marburg entry inh inconclusive, RE007 growth inh 35µM*, FMDV inh 1%, Sm TGR inh 0% and HCV inhibitor 14µM*.
For O=C(Nc1ccc(-c2nc3ccccc3c(=O)o2)cc1)c1ccco1 the results were LASV entry inh 9%, Marburg entry inh 2%, RE007 growth inh 1%, FMDV inh 68%, Sm TGR inh -9% and HCV inhibitor 11%.
NCC1OC(O[C@H]2[C@H](O)[C@@H](OC3C(O)C(N)CC(N)C3OC3OC(CO)C(O)C(O)C3N)O[C@@H]2CO)C(N)C(O)C1O (some centres undefined) was read as LASV entry inh 21% and Marburg entry inh 11%.
Screening CCCCc1nn2c(=O)cc(COC(=O)c3ccccc3NC(=O)c3cccc(C)c3)nc2s1 returned LASV entry inh 2%[46.1 µM], FMDV inh -6% and Sm TGR inh 2%.
Screening CCC(C(=O)NC1C(=O)N2C(C(=O)O)=C(CSc3nnc(C)s3)CSC12)c1ccccc1 (centres undefined) returned RE007 growth inh -2%, FMDV inh -6%, Sm TGR inh 4µM* and HCV inhibitor -1%.
CN(C)CCP(=O)(c1ccccc1)c1ccccc1 was read as LASV entry inh 17%[46.1 µM], Marburg entry inh -1%[46.1 µM], RE007 growth inh -2%, FMDV inh 7% and HCV inhibitor -8%.
For COC(=O)c1ccc2c(=O)n(CCCCCC(=O)O)c(=O)[nH]c2c1 the results were LASV entry inh -14%, Marburg entry inh -2%, RE007 growth inh 10%, FMDV inh 25µM*, Sm TGR inh 6% and HCV inhibitor 7%.
Screening O=C(N/N=C/c1cccc([N+](=O)[O-])c1)c1cc(-c2ccc3c4c(cccc24)CC3)n[nH]1 returned RE007 growth inh -7%, FMDV inh -28%, Sm TGR inh -7% and HCV inhibitor inconclusive.
For Cc1nc(NC(=O)c2ccccc2)sc1-c1csc(NCCc2ccccc2)n1 the results were LASV entry inh -4%, Marburg entry inh inconclusive, RE007 growth inh -8%, FMDV inh 59%, Sm TGR inh 2% and HCV inhibitor 10µM*.
For O=C(Nc1nc(-c2cc(Cl)sc2Cl)cs1)c1ccc(Br)s1 the results were LASV entry inh inconclusive, Marburg entry inh inconclusive, RE007 growth inh -10%, FMDV inh -24%, Sm TGR inh 1% and HCV inhibitor inconclusive.
`c1csc(-c2nc3c4ccccc4c4ccccc4c3[nH]2)c1` gave LASV entry inh -28%, Marburg entry inh inconclusive, RE007 growth inh -17%, FMDV inh -30%, Sm TGR inh -16% and HCV inhibitor 13µM*.
CCCCCCCC(=O)N/N=C/c1ccncc1 was read as LASV entry inh -32%, Marburg entry inh 13%, RE007 growth inh 3%, FMDV inh 7%, Sm TGR inh 32% and HCV inhibitor 9%.
For Cc1ccc2cc(CN(CCCN3CCOCC3)C(c3nnnn3Cc3ccco3)C(C)C)c(=O)[nH]c2c1C (centres undefined) the results were LASV entry inh 3%, Marburg entry inh inconclusive, RE007 growth inh 4%, FMDV inh -18% and HCV inhibitor -14%.
`Cc1ccc(C)c(OCCC(=O)Nc2ccc(S(=O)(=O)N3CCCC3)cc2)c1` gave RE007 growth inh -5%, FMDV inh -23%, Sm TGR inh 2% and HCV inhibitor 8.9µM*.
Screening CC1CCCN(c2ncnc3c2cnn3-c2ccc(F)cc2)C1 (centres undefined) returned LASV entry inh -5%[46.1 µM], FMDV inh 18µM* and Sm TGR inh 2%.
Screening Cc1cc(C)n(-c2nc(NCCCO)c3c4c(sc3n2)CCCC4)n1 returned LASV entry inh -5%, Marburg entry inh inconclusive, RE007 growth inh -2%, FMDV inh 12%, Sm TGR inh 3%[11.4 µM] and HCV inhibitor 7.1µM*.
For COc1ccc(CC(=O)Nc2cccc(-c3ccc4nnc(C)n4n3)c2)cc1OC the results were LASV entry inh inconclusive, Marburg entry inh inconclusive, RE007 growth inh 3%, FMDV inh 20µM*, Sm TGR inh 0% and HCV inhibitor inconclusive.
Screening COc1cccc([C@@H]2Oc3ccc(Br)cc3C(=O)[C@@H]2OC(=O)N[C@H](C)C2CCCCC2)c1 returned Marburg entry inh -30%[14.2 µM].
`O=C(O)c1ccc(S(=O)(=O)N2CCCc3ccccc32)cc1` gave RE007 growth inh 11%, FMDV inh -12%, Sm TGR inh -9% and HCV inhibitor 15%.
